Test results published in PubChem BioAssay.
For some assays here: Measured potencies and affinities stand elsewhere. Active and inactive are the calls of the source. Unless noted, no rule for the calls is given here.

Columns and labels:
[1] = antimalarial activity against Dd2 strain (AID 2302;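 active = growth inhibition above 50% at the single 2 µM test dose, taken to imply half-maximal potency below 2 µM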;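 also: 0% = DMSO untreated growth and 100% = chloroquine plus artemisinin killed control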); details: P. falciparum Dd2 in RBCs, LDH growth readout, 72 h; at 2 µM; hits give high values
[2] = HepG2 cytotoxicity, primary screen, cytotoxicity control for P. falciparum antimalarial project, cell-based, ATP luminescence (AID 2303;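 active = inhibition above 50%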;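 also: 0% = DMSO wells and 100% = digitonin-killed cells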); details: HepG2 viability, 24-48 h, at 10 µM, hits give high values
[3] = biological target: L-lactate dehydrogenase (Plasmodium falciparum (isolate CDC / Honduras)) (UniProt Q27743); assay: PfLDH activity inhibition – cell lysate, 3D7 strain, counter-screen for P. falciparum growth inhibition project (AID 2304);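 also: 0% = vehicle and 100% = reference inhibitor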; details: P. falciparum 3D7 crude extract, LDH APAD/NBT absorbance; at 2 µM; hits give high values
Sequence of L-lactate dehydrogenase (Plasmodium falciparum (isolate CDC / Honduras)) (Q27743 whole entry, looked up): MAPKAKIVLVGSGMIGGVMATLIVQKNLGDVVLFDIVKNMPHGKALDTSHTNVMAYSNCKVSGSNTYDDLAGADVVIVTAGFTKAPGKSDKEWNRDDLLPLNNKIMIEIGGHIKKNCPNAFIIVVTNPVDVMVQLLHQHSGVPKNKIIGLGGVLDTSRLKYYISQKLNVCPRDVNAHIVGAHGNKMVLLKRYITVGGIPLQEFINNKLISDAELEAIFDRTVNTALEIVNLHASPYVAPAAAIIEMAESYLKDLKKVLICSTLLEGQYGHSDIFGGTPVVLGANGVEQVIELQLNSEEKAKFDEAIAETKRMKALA

[4] = inhibition of 3D7 malaria parasite growth – strain 3D7 (AID 2306);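 also: 0% = DMSO wells and 100% = chloroquine plus artemisinin control wells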; details: P. falciparum 3D7 erythrocytic growth, LDH absorbance, 72 h; at 2 µM; hits give high values
[5] = biological target: Calcium-dependent protein kinase 1 (Plasmodium falciparum (isolate 3D7)) (UniProt P62344); assay: PfCDPK1 kinase inhibitors, biochemical, TCAMS library (AID 1159585; cut-off not given, nearly all actives have IC50 up to about 0.98 µM;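 also: inhibitors leave more ATP so luminescence rises with inhibition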); details: recombinant PfCDPK1, Kinase-Glo ATP depletion luminescence
Sequence of Calcium-dependent protein kinase 1 (Plasmodium falciparum (isolate 3D7)) (P62344 whole entry, looked up): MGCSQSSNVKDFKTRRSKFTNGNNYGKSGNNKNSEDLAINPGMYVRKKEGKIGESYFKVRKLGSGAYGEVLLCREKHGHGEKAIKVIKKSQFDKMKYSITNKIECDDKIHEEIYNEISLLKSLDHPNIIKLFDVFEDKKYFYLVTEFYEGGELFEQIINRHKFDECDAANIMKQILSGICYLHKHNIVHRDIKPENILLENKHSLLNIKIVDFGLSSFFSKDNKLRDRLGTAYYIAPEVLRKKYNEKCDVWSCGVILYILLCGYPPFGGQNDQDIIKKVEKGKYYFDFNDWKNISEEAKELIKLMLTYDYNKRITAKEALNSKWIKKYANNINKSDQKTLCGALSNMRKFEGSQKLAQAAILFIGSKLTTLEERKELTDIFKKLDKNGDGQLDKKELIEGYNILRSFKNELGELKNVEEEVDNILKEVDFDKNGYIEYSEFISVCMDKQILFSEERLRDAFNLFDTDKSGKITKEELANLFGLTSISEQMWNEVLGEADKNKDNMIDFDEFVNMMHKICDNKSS

[6] = biological target: Plasmodium falciparum protein kinase 6 (PK6, PF3D7_1337100) (UniProt Q8IDW1); assay: PfPK6 kinase inhibitors, biochemical, TCAMS library (AID 1159586); details: recombinant PfPK6, Kinase-Glo ATP depletion luminescence
Sequence of Plasmodium falciparum protein kinase 6 (PK6, PF3D7_1337100) (Q8IDW1 1-305): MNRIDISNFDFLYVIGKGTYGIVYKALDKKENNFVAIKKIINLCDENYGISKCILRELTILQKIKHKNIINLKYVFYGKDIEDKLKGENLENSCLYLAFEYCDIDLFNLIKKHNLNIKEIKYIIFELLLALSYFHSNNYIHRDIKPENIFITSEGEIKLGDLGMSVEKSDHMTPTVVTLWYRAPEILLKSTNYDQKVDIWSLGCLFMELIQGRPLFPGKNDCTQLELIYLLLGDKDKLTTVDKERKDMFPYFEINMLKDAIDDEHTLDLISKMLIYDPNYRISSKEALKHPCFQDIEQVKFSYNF

[7] = biological target: Protein kinase 7 (PK7), Plasmodium falciparum 3D7 (PF3D7_0213400) (UniProt Q7YTF7); assay: inhibition of Plasmodium PK7 catalytic activity – biochemical, TCAMS antimalarial set, Kinase-Glo luminescence (AID 1159587); details: recombinant PfPK7, Kinase-Glo ATP depletion luminescence
Sequence of Protein kinase 7 (PK7), Plasmodium falciparum 3D7 (PF3D7_0213400) (Q7YTF7 1-343): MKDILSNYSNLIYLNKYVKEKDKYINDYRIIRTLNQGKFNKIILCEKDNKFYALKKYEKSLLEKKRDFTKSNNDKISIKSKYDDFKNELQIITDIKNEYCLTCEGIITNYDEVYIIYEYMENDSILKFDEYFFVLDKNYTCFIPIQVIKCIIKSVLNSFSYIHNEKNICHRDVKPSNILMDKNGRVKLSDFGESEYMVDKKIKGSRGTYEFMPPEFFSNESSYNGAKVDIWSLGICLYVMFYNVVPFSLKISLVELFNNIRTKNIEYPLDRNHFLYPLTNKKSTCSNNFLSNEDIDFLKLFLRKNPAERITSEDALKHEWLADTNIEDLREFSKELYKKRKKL

[8] = biological target: Calcium-dependent protein kinase 4 (Plasmodium falciparum (isolate 3D7)) (UniProt Q8IBS5); assay: PfCDPK4 kinase inhibitors, biochemical, TCAMS library (AID 1159588; cut-off not given, nearly all actives have IC50 up to about 0.91 µM); details: recombinant PfCDPK4, Kinase-Glo ATP depletion luminescence
Sequence of Calcium-dependent protein kinase 4 (Plasmodium falciparum (isolate 3D7)) (Q8IBS5 whole entry, looked up): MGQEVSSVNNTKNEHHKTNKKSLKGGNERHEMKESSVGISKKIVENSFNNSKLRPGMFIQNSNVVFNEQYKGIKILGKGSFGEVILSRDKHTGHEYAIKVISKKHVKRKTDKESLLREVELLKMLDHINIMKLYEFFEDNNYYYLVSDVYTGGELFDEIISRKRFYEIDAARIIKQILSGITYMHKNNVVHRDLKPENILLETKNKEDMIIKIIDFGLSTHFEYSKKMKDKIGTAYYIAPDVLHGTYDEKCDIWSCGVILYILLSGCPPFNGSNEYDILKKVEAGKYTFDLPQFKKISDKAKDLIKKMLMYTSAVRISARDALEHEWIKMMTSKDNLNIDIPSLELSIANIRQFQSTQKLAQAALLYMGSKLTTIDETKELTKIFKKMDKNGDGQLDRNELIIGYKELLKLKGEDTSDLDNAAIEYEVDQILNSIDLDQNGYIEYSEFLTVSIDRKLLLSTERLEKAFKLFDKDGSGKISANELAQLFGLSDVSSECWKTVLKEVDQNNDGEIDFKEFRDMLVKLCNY

Cc1cc(NC(=O)Nc2cccc(C#N)c2)c2ccccc2n1
inactive: inhibition [2] 17% | inhibition [3] -1% | outcome [5] | outcome [6] | outcome [7] | outcome [8]
active: growth inhibition [1] 82% | growth inhibition [4] 100%

NC(=O)c1cccc(CNC(=O)NC[C@H]2CN(Cc3ccc(Cl)c(Cl)c3)CCO2)c1
inactive: inhibition [2] -3% | inhibition [3] 1% | outcome [5] | outcome [6] | outcome [7] | outcome [8]
active: growth inhibition [1] 65% | growth inhibition [4] 98%

COc1cccc(C2=CC(C)(C)Oc3cc(OCCN(C)C)ccc32)c1
active: growth inhibition [1] 96% | inhibition [2] 57% | growth inhibition [4] 97%
inactive: inhibition [3] -4% | outcome [5] | outcome [6] | outcome [7] | outcome [8]

O=C(/C=C/c1ccc(Cl)c(Cl)c1)NCCCCCN1CCC(c2[nH]nc(-c3ccccc3)c2Br)CC1
inactive: growth inhibition [1] 23% | inhibition [3] 1% | outcome [5] | outcome [6] | outcome [7] | outcome [8]
active: inhibition [2] 100% | growth inhibition [4] 95%

CCCCN(C)CC#Cc1ccc2[nH]c(C)c(Cl)c(=O)c2c1
active: growth inhibition [1] 97% | growth inhibition [4] 98%
inactive: inhibition [2] -2% | inhibition [3] -6% | outcome [5] | outcome [6] | outcome [7] | outcome [8]

Cc1ccccc1C1CCN(C2CCC(NC(=O)/C=C/c3ccc4c(c3)OC(F)(F)O4)CC2)CC1 (stereo unspecified)
inactive: growth inhibition [1] 39% | inhibition [3] 2% | outcome [5] | outcome [6] | outcome [7] | outcome [8]
active: inhibition [2] 75% | growth inhibition [4] 100%

CC(C)Oc1ccc(N2CCN(CCCCNC(=O)c3ccc(NC(=O)c4ccc(Cl)cc4)cc3)CC2)c(OC(C)C)c1
inactive: inhibition [2] 31% | inhibition [3] 1% | outcome [5] | outcome [6] | outcome [7] | outcome [8]
active: growth inhibition [1] 85% | growth inhibition [4] 102%

FC(F)(F)c1ccc2nc(-c3ccc(-c4cccc(CN5CCN(CCN6CCOCC6)CC5)c4)cc3)[nH]c2c1
inactive: inhibition [2] 47% | inhibition [3] -6% | outcome [5] | outcome [6] | outcome [7] | outcome [8]
active: growth inhibition [1] 77% | growth inhibition [4] 98%

Cc1noc(C)c1-c1cccc(CNCc2cccc(-c3ccc(-c4nc5c(C)cccc5[nH]4)cc3)c2)c1
inactive: inhibition [2] 24% | inhibition [3] 6% | outcome [5] | outcome [6] | outcome [7] | outcome [8]
active: growth inhibition [1] 69% | growth inhibition [4] 103%

Cc1ccc(NC(=O)c2cccc(CN3CCCN(Cc4cccc(O)c4)CC3)c2)cc1F
active: growth inhibition [4] 99%
inactive: growth inhibition [1] 45% | inhibition [2] 20% | inhibition [3] -5% | outcome [5] | outcome [6] | outcome [7] | outcome [8]

S=C(NCCCCCN1CCC(c2c[nH]c3ccccc23)CC1)Nc1cccc(I)c1
active: inhibition [2] 69% | growth inhibition [4] 99%
inactive: growth inhibition [1] 14% | inhibition [3] -3% | outcome [5] | outcome [6] | outcome [7] | outcome [8]

CCCCCCCCNCCCSCCCNCCCCCCCC
active: inhibition [2] 63% | growth inhibition [4] 97%
inactive: growth inhibition [1] 47% | inhibition [3] -3% | outcome [5] | outcome [6] | outcome [7] | outcome [8]

N#Cc1ccc(N2C[C@@H](OCc3ccccc3)C[C@H]2C(=O)NCCC(c2ccccc2)c2ccccc2)c2ccccc12
inactive: inhibition [2] 11% | inhibition [3] -6% | outcome [5] | outcome [6] | outcome [7] | outcome [8]
active: growth inhibition [1] 96% | growth inhibition [4] 93%

CCOCCCNc1ncc(-c2ccsc2)c(-c2nc(C)cs2)n1
inactive: inhibition [2] 0% | inhibition [3] 1% | outcome [5] | outcome [6] | outcome [7] | outcome [8]
active: growth inhibition [1] 83% | growth inhibition [4] 89%

CC(C)Cn1c(Sc2ccc(C#N)c([N+](=O)[O-])c2)nnc1-c1cccc(Cl)c1
inactive: inhibition [2] 24% | inhibition [3] 5% | outcome [5] | outcome [6] | outcome [7] | outcome [8]
active: growth inhibition [1] 95% | growth inhibition [4] 98%

C=CCN1Cc2c(O)cccc2C(c2ccc(O)c(O)c2)C1 (stereo unspecified)
inactive: growth inhibition [1] 6% | inhibition [2] -5% | inhibition [3] 0% | outcome [5] | outcome [6] | outcome [7] | outcome [8]
active: growth inhibition [4] 97%

C=CCn1c(SCc2c(C)noc2C)nc2scc(-c3cccs3)c2c1=O
active: growth inhibition [4] 88%
inactive: growth inhibition [1] 34% | inhibition [2] 13% | inhibition [3] 0% | outcome [5] | outcome [6] | outcome [7] | outcome [8]

CC(C)(C)c1ccc(CNC(=O)/C=C/c2ccc(-c3nc4ccc(C(C)(C)C)cc4[nH]3)cc2)cc1
inactive: inhibition [2] 35% | inhibition [3] -2% | outcome [5] | outcome [6] | outcome [7] | outcome [8]
active: growth inhibition [1] 66% | growth inhibition [4] 100%

CC1CN(c2ccc(NC(=O)c3ccsc3)cc2C(=O)N2CCN(Cc3ccc(C(C)(C)C)cc3)CC2)CC(C)O1 (stereo unspecified)
active: growth inhibition [1] 80% | growth inhibition [4] 90%
inactive: inhibition [2] 12% | inhibition [3] 7% | outcome [5] | outcome [6] | outcome [7] | outcome [8]

COC(=O)c1cccc(CNCc2cccc(-c3cccc(-c4nc5ccccc5[nH]4)c3)c2)c1
inactive: inhibition [2] 3% | inhibition [3] -3% | outcome [5] | outcome [6] | outcome [7] | outcome [8]
active: growth inhibition [1] 58% | growth inhibition [4] 95%

Cc1ccc(NC(=O)c2cccc(CN3CCCN(Cc4cccc(O)c4)CC3)c2)cc1C
inactive: growth inhibition [1] 31% | inhibition [2] 19% | inhibition [3] 1% | outcome [5] | outcome [6] | outcome [7] | outcome [8]
active: growth inhibition [4] 95%

CCN(CC)CCOc1c(Cl)cc(Cl)cc1CNCCCNc1cc(=O)c2ccccc2[nH]1
inactive: growth inhibition [1] 6% | inhibition [2] 11% | inhibition [3] -1% | outcome [5] | outcome [6] | outcome [7] | outcome [8]
active: growth inhibition [4] 97%

O=C(Nc1cccc(CN2CCCN(CC3CCCCC3)CC2)c1)c1cc2ccccc2s1
active: growth inhibition [4] 96%
inactive: growth inhibition [1] 15% | inhibition [2] 29% | inhibition [3] 0% | outcome [5] | outcome [6] | outcome [7] | outcome [8]

COc1cccc(CCc2c(CCNCCCCCCNCCc3ccccc3)ccc(OC)c2OC)c1
active: growth inhibition [1] 69% | inhibition [2] 100% | growth inhibition [4] 100%
inactive: inhibition [3] 6% | outcome [5] | outcome [6] | outcome [7] | outcome [8]

COc1ccc(CNC2Cc3ccccc3C2)cc1-c1ccc(S(=O)(=O)NCc2cccnc2)s1
active: growth inhibition [4] 91%
inactive: growth inhibition [1] 18% | inhibition [2] 49% | inhibition [3] 3% | outcome [5] | outcome [6] | outcome [7] | outcome [8]

CS(=O)(=O)c1ccc(-c2cc(C(F)(F)F)nc(N[C@@H]3CCCC[C@H]3OCc3ccccc3)n2)cc1
inactive: inhibition [2] 8% | inhibition [3] 5% | outcome [5] | outcome [6] | outcome [7] | outcome [8]
active: growth inhibition [1] 99% | growth inhibition [4] 100%

CCOc1ccc(C=CC(=O)Nc2ccc3nc(N4CCN(C)CC4)cc(C)c3c2)cc1OC
inactive: inhibition [2] -2% | inhibition [3] -10% | outcome [5] | outcome [6] | outcome [7] | outcome [8]
active: growth inhibition [1] 70% | growth inhibition [4] 102%

COc1ccc(C(=O)C2CCN(CCCCNC(=O)c3ccc(NC(=O)c4ccc(Cl)cc4)cc3)CC2)c(OC)c1
active: growth inhibition [4] 98%
inactive: growth inhibition [1] 13% | inhibition [2] 47% | inhibition [3] 4% | outcome [5] | outcome [6] | outcome [7] | outcome [8]

COc1ccc(-c2ccc(NC(=O)c3cccc(C#N)c3)cc2)cc1CN1CCCN(C)CC1
active: growth inhibition [1] 70% | growth inhibition [4] 102%
inactive: inhibition [2] 26% | inhibition [3] 6% | outcome [5] | outcome [6] | outcome [7] | outcome [8]

COc1cc(Nc2ccnc3cc(-c4ccccn4)ccc23)cc(OC)c1OC
inactive: growth inhibition [1] 0% | inhibition [2] -9% | inhibition [3] -1% | outcome [5] | outcome [6] | outcome [7] | outcome [8]
active: growth inhibition [4] 91%

Nc1nc(Nc2cccc(Cl)c2)ncc1C(=O)NCc1ccncc1
active: growth inhibition [4] 98%
inactive: growth inhibition [1] 29% | inhibition [2] 3% | inhibition [3] -5% | outcome [5] | outcome [6] | outcome [7] | outcome [8]

O=C(NCc1cccc2ccccc12)C(c1cc2ccccc2o1)N1CCN(C(c2ccccc2)c2ccccc2)CC1 (stereo unspecified)
inactive: inhibition [2] -3% | inhibition [3] -2% | outcome [5] | outcome [6] | outcome [7] | outcome [8]
active: growth inhibition [1] 90% | growth inhibition [4] 99%

CC1Cc2ccccc2N1S(=O)(=O)c1cccc(C(=O)Nc2nc(-c3ccccn3)cs2)c1 (stereo unspecified)
active: growth inhibition [1] 77% | growth inhibition [4] 84%
inactive: inhibition [2] 32% | inhibition [3] -2% | outcome [5] | outcome [6] | outcome [7] | outcome [8]

COCCN1CCN(Cc2cccc(-c3ccc(-c4nc5ccccc5[nH]4)cc3)c2)CC1
inactive: inhibition [2] 9% | inhibition [3] 1% | outcome [5] | outcome [6] | outcome [7] | outcome [8]
active: growth inhibition [1] 50% | growth inhibition [4] 100%

COc1ccc2ncc(C)c(CCN3CCC(NCc4ccc5c(n4)NC(=O)CS5)CC3)c2c1
active: growth inhibition [1] 53% | growth inhibition [4] 100%
inactive: inhibition [2] 14% | inhibition [3] -4% | outcome [5] | outcome [6] | outcome [7] | outcome [8]

COc1ccc2nc3ccccc3c(NCCN3CCN(C)CC3)c2c1
inactive: growth inhibition [1] 10% | inhibition [2] 11% | inhibition [3] 1% | outcome [5] | outcome [6] | outcome [7] | outcome [8]
active: growth inhibition [4] 81%

O=C(/C=C/c1ccc(Cl)c(Cl)c1)NCCCCCN1CCC(CCNC(=O)/C=C/c2ccc(Cl)c(Cl)c2)CC1
active: growth inhibition [1] 56% | inhibition [2] 68% | growth inhibition [4] 101%
inactive: inhibition [3] -5% | outcome [5] | outcome [6] | outcome [7] | outcome [8]
